Here are results for 108 sequences from PubChem BioAssay AID1508600 (Functional Genomics Laboratory (NCATS/FGL), 2020).

About 3,700 (7%) of roughly 53,000 sequences were called active.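 Rule for the calls: active = gene knockdowns whose robust z-score for IL-1 alpha signal is at least 2 or at most -2, so actives lie on both sides; inactive = the rest.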 Many of the other results were omitted from the sample, so actives are more common in it than they were.

The experiment in a line: Components of the Cytosolic LPS Sensing Pathway: Gene Identification via Genome-wide siRNA Screen.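 Note: robust z of the log signal after scaling to non-targeting control siRNA wells of the plate.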 To be noted: RAW264.7 macrophages, IL-1a HTRF, actives lie on both sides, screened at 100 nM (by protocol), cells primed 5 h with Pam3CSK4 first. The method in brief: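 Using IL-1a HTRF as read-out, the screen measured release from RAW264.7 cells after 48h siRNA knockdown (100 nM), 5 h Pam3CSK4 priming and 24 h cytosolic LipidA. Values were expressed relative to negative-control wells as robust z-scores.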
For orientation: In TR-FRET formats the signal depends on donor and acceptor labels being close together.
In the case of GGAGCUCUUGGAUAUAAAATT against Eif4enif1, the z-score was 0.223 (inactive).

Regarding GGAUAUCGAGGAGAUGAUCTT against Aoc3, the z-score is -2.17 (active).

In the case of CCUGUGAGGCCAUUGAUUCTT against Acsbg1, the z-score is -1.33 (inactive).

Turning to GGAAUCAGCAAACUCAACCTT against Rnase11, the z-score was -0.748 (inactive).

On to CGAGUUCAAACCGUCCUCUTT against Sdhc, for which the z-score is 0.105 (inactive).

GGAUUACGCAGAUUCCAUUTT against Rab22a: the z-score is -0.474 (inactive).

For GGUAUUAGCAAUUUUCUGGTT against Olfr619, the z-score is -0.681 (inactive).

On to GGCGGUUUUAGUGAAUAACTT against Golm1, for which the z-score was 2.17 (active).

As to CCGACAUUCAACAAGAUUUTT against Mta1, the z-score is -0.092 (inactive).

On to CGUUUUUAUGAGGAGGCCUTT against N4bp3, for which the z-score is -0.897 (inactive).

On to GGGAGGGAUGCAGUAAAUGTT against Acaa1a, for which the z-score was -0.337 (inactive).

On to GCGUAUAGUUUCGAGAAAUTT against Mettl8, for which the z-score was 0.46 (inactive).

GGACAUGGAUCAAAGUUCATT against Zfp40: the z-score is -0.645 (inactive).

Consider GGGAGUCCUGAAGGACUACTT against Lgmn, for which the z-score is -0.0947 (inactive).

Take GCGUGGUUUCUGAAUACAUTT against Nt5e: the z-score is 6.67 (active).

Consider GGCCCUCCCAAAUCAUUUGTT against Slc30a6, for which the z-score is 0.188 (inactive).

Regarding CCCAAAUGAUUGGAUCUGUTT against Cd40lg, the z-score was 0.273 (inactive).

Take CCAAUGUGCGAGCAAAGAUTT against Arid5a: the z-score is 2.48 (active).

Consider GCCGUAAGCUAGGAUCUGGTT against 1700065D16Rik, for which the z-score was 0.787 (inactive).

Regarding GGUCUUUGAGAAGUACCACTT against Chst3, the z-score was -0.22 (inactive).

For GGUCAAUAUUCUUAUGUCCTT against S1pr3, the z-score was 0.245 (inactive).

With GGCUCUUCUCUCGUCCUUGTT against Nif3l1, the z-score was 0.213 (inactive).

On to CGAGCCUCUGUGAUAUCCATT against Cst11, for which the z-score is -2.69 (active).

As to GGCUGGGAAAAAAAAAGAATT against Ifi205, the z-score was 0.704 (inactive).

In the case of GGCAAAUUCUGGAUCUGCUTT against Marf1, the z-score is -0.267 (inactive).

In the case of “CCCAUUUGAAAUUAGGGUATT against Mief1”, the z-score was 0.607 (inactive).

Take GGAUAUGCUCUCUUGGCUCTT against Ctsk: the z-score was -2.07 (active).

For GGUUUGGUUGAAAUUGAACTT against Smc5, the z-score was -1.16 (inactive).

For the sequence GGGCCAUCUCUCAAUUAUGTT against Gga2, the z-score is 1.93 (inactive).

Take CCUUUCAAGGAGAUAUAAUTT against Gcm2: the z-score was 0.65 (inactive).

Take GGCAGUCAAUAGUGGCCUGTT against Bcor: the z-score is 1.12 (inactive).

With GCUCCAGAAUAUAUUGUUCTT against Arfgap3, the z-score was 1.39 (inactive).

CGGCAGAAGGGUUUUUAUGTT against Rnf126: the z-score was -0.365 (inactive).

GGAUGUCUCGGCAUAGUUCTT against Lpar1: the z-score was -0.64 (inactive).

Turning to CCUACUCGUAUAAUCUUCUTT against Ago3, the z-score was 0.496 (inactive).

Regarding GCUACGUGUACCUGGAGUGTT against Cpeb1, the z-score is -0.502 (inactive).

As to GGUGAUCUGGACCAAGAUGTT against Lcp1, the z-score was -0.52 (inactive).

Take CCAUCCUAAGCAGAGUCACTT against Frg2f1: the z-score is -0.446 (inactive).

For GGAGGACCCUAUGUCUAAUTT against Adora1, the z-score was 4.6 (active).

Turning to AGGAAAGAAAAUAUGCUGATT against Cox17, the z-score was 1.12 (inactive).

With CGUGGAAUGAAGAUUGUCCTT against Hsd17b12, the z-score is 0.284 (inactive).

For GGAAGAAAUGAUGAAUGACTT against Chmp2a, the z-score was 2.36 (active).

Turning to CCUUGGACUGAUAUUAGCUTT against Dtx3, the z-score is 0.0235 (inactive).

Take GGAAAUUGCUCAGGAGUUUTT against Anxa5: the z-score is -1.26 (inactive).

Regarding GGACAAAAGGCUGAGCAUCTT against Flt1, the z-score is -0.235 (inactive).

On to GGUUGUGAGUCAGUCUAGUTT against Tia1, for which the z-score is -1.55 (inactive).

Regarding GGAAGGGUAAAUUUAGAAGTT against Arrdc3, the z-score is 2.83 (active).

Turning to GUCUACAUCAACAUGCCUGTT against Hcst, the z-score is 0.729 (inactive).

Turning to GUGCAUGCAGUGUUGUUUUTT against Magea5, the z-score is 0.711 (inactive).

For GGAGACUAAGGAGGUUUAUTT against Ruvbl1, the z-score was 0.494 (inactive).

Turning to GCUCUUCUCAAGUAUGACGTT against Chrna6, the z-score was 0.717 (inactive).

With GGCCAUGGAAAAAUCUCAGTT against Dtna, the z-score is 0.557 (inactive).

With GGAAGGUUUCGCUUUGAAUTT against Tarm1, the z-score is -0.469 (inactive).

Take CCGCCAGGGAAACAAAUACTT against Zfp414: the z-score was -1.21 (inactive).

In the case of GCUUUUGGUACAGGAUGCCTT against 5830411N06Rik, the z-score was -2.68 (active).

For CCGUCCGAUGAAAAACAGGTT against Prm1, the z-score was -0.128 (inactive).

With CGGAAAAGAUCCCUAUUGUTT against Adam5, the z-score is 0.373 (inactive).

For the sequence GGUAGAAUCCGGUUACCACTT against Tox, the z-score is 0.704 (inactive).

With GGCCAUUUGUUAGGACCUGTT against Prmt6, the z-score was 0.205 (inactive).

Consider GGCUUUCAAGAGCAAUCCCTT against Man2b2, for which the z-score is -2.21 (active).

For the sequence GGAUCCUGCAUCUUAUAGUTT against Tcstv3, the z-score is 0.468 (inactive).

As for GGAUCAGAUCUUGUGUGACTT against Trim16, the z-score is -0.602 (inactive).

On to “GGGAUAAAUAUGAAGAAAGTT against Tacc2”, for which the z-score was -1.46 (inactive).

Regarding GGACAAAGAAACUCAUAGGTT against A530021J07Rik, the z-score is 0.737 (inactive).

Take GCAUUACUUUAAGCCAUAUTT against Rbl1: the z-score was 3.57 (active).

Turning to CCAUCCCGUUCACUAGAGATT against Mypn, the z-score was -1.73 (inactive).

As to CCUGGAGAUCCCUCACUUUTT against Olfr1351, the z-score was 1.39 (inactive).

Turning to GGAAUGUUUCUUUAUCACATT against Slc35e4, the z-score was -0.837 (inactive).

For the sequence “CGGGCAGCUAGAUUUCCAATT against S100a11”, the z-score was 2.86 (active).

Consider GGAAAAUACAGCGCGAAUUTT against Nexn, for which the z-score is 1.4 (inactive).

In the case of GGCAGUCAACAAAGAAGACTT against Metap1d, the z-score was -0.711 (inactive).

As to CCGAGUAUAUCUAUAAUAGTT against Ear14, the z-score is -0.607 (inactive).

As for GGAAGAAGAAGGUGUAACCTT against Defb39, the z-score is 0.567 (inactive).

As for GGACCUGUUUGAUUUGGUGTT against Nf2, the z-score was 0.8 (inactive).

As to GGAAAUCUACGAUUUCUAATT against Cyria, the z-score is 2.55 (active).

As to GGUCAGCCAGACCAUUUCUTT against Edc3, the z-score was -1.27 (inactive).

For GCAUUUCGUCAGGGCAAAATT against Fuca1, the z-score is -0.515 (inactive).

GGAUGUCCUGAAAGAAAAATT against H2-M9: the z-score was 0.633 (inactive).

As to CCAAAACAUUAACCUGAAGTT against Pla2g6, the z-score was -2.34 (active).

GGCUUCUGAUCUUACCUGGTT against Smim12: the z-score was 0.683 (inactive).

For the sequence GGAUAUUGAUGUUUCAAGUTT against Neo1, the z-score was -0.241 (inactive).

In the case of GGAAAUUUUUCGCAUGACCTT against Ddx39b, the z-score was -2.13 (active).

As for CCUAACAUAGUAUAGCCUUTT against Zfp868, the z-score is -0.0695 (inactive).

As for GGACAACUUCCUAGGGCUCTT against Esyt3, the z-score is 0.248 (inactive).

Consider GGGUUUGGUCGUAAACAGCTT against Limd2, for which the z-score was -1.06 (inactive).

Turning to GGCAUGAAUCAGUCUAUGGTT against Olfr1308, the z-score is 0.656 (inactive).

Regarding GGACUUGACCUCAAGGGAATT against Sox6, the z-score was 2.35 (active).

CCUGAUGCCAGUUAACAGUTT against Rcan1: the z-score is 0.516 (inactive).

In the case of GGAUGAAGAGCAUAACAGUTT against Sft2d2, the z-score was -0.95 (inactive).

Consider GGUCAUGGUUAUUUUGUUATT against Plekhg2, for which the z-score was 0.929 (inactive).

In the case of CCAUGUCGUAUGUGAUUCUTT against Hils1, the z-score is -0.528 (inactive).

Turning to GGAAAAUGUCCGUAAAAGGTT against Dtx2, the z-score was 0.196 (inactive).

Regarding GGAUGAGUCUUUCUAGUUATT against Nipa1, the z-score was -0.337 (inactive).

Turning to CCCAUGGAAUGAAAACAACTT against Gm4894, the z-score is 2.58 (active).

For GGAAUCUAGAAGAAUCAUUTT against Gnao1, the z-score was -0.42 (inactive).

As to GGCCAAGAAUGAUCGUUCUTT against Gabrb3, the z-score is 0.00587 (inactive).

Turning to GGUGCUCAAUAAAUGUAAATT against Cd151, the z-score was -1.26 (inactive).

On to GCCAGUUCAUACAAGAGGGTT against Zfp946, for which the z-score is 0.623 (inactive).

As for GGAACAGUCCUACUGAUAUTT against Cdkn1a, the z-score is -0.271 (inactive).

Take GGAAUUCAUGAACUACUAUTT against Capsl: the z-score is -2.07 (active).

In the case of GUGUCCAGUCCUAAAACGATT against Trib3, the z-score was 1.66 (inactive).

Consider GGCUGUAUACCAAUAAAAATT against B4galt6, for which the z-score was -0.855 (inactive).

As for GCUGAAGUGCAAGAACAAATT against Dmd, the z-score is 1.91 (inactive).

For the sequence GCUCCAUGAAACCCACUCUTT against Zmiz1, the z-score is -0.656 (inactive).

Turning to GGAAGAAUCGGAUCAAGAUTT against Dpep2, the z-score was 0.153 (inactive).

CCUUUAGGUACCACGAGUGTT against Large2: the z-score is -0.965 (inactive).

Take GGUCCAGUUGGAGAUGACATT against Ube2d3: the z-score is -1.04 (inactive).

Regarding CCAAAUAUGUACUUCAUGGTT against Adipor1, the z-score was -0.147 (inactive).
